# In the supplement of paper PMC8728848:
# The full list was thinned out, with the strongest signals kept by preference.
# B1: MpAFP NterminalRI GFP (Marinomonas primoryensis) (protein)
# chain: MSDNQFPFATLGNAIGFITKLDGSVTVQSIDGQERVLKLGDPIFFGETVLTGGSGSVTIAFVDGTDVVIGGDSIVEMTDEIYNTGDNEDLVADSSSEIDALQNAILAGDDPTLIQDAPAAGNTLADQQRVDVSIERNDNSAQAGFGVDTQSSLPTYGYDTDNGNGGQATEREYSAPSLSRTLNQSPLLEHHHHHH
# Tests used:
# Test in all cases: glycan array binding signal (z-score within array); higher = stronger binding
# Conditions in all cases: glycan notation: IUPAC condensed, linker removed
# [1] = molecular target: GlcNAc(b1-3)Gal(b1-4)GlcNAc(b1-3)Gal(b1-4)GlcNAc(b1-3)Gal(b1-4)GlcNAc(b1-2)Man(a1-3)[GlcNAc(b1-3)Gal(b1-4)GlcNAc(b1-3)Gal(b1-4)GlcNAc(b1-3)Gal(b1-4)GlcNAc(b1-2)Man(a1-6)]Man(b1-4)GlcNAc(b1-4)GlcNAc
# In short: (§1)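 The binding signal is a Z-score computed within each array and averaged over linkers. Arrays of the same protein sequence at different concentrations or buffers were also averaged together. Data originate from 3228 arrays in the Consortium for Functional Glycomics database, kept only where the protein sequence was available.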
# [2] = molecular target: GlcNAc(b1-3)Gal(b1-4)GlcNAc(b1-3)Gal(b1-4)GlcNAc(b1-3)Gal(b1-4)GlcNAc(b1-2)[GlcNAc(b1-3)Gal(b1-4)GlcNAc(b1-3)Gal(b1-4)GlcNAc(b1-3)Gal(b1-4)GlcNAc(b1-6)]Man(a1-6)[GlcNAc(b1-3)Gal(b1-4)GlcNAc(b1-3)Gal(b1-4)GlcNAc(b1-3)Gal(b1-4)GlcNAc(b1-2)Man(a1-3)]Man(b1-4)GlcNAc(b1-4)[Fuc(a1-6)]GlcNAc
# In short: as §1
# [3] = molecular target: GlcNAc(b1-3)Gal(b1-4)GlcNAc(b1-3)Gal(b1-4)GlcNAc(b1-3)Gal(b1-4)GlcNAc(b1-3)Gal(b1-4)GlcNAc(b1-2)Man(a1-3)[GlcNAc(b1-3)Gal(b1-4)GlcNAc(b1-3)Gal(b1-4)GlcNAc(b1-3)Gal(b1-4)GlcNAc(b1-3)Gal(b1-4)GlcNAc(b1-2)Man(a1-6)]Man(b1-4)GlcNAc(b1-4)GlcNAc
# In short: as §1
# [4] = molecular target: GlcNAc(b1-3)Gal(b1-4)GlcNAc(b1-3)Gal(b1-4)GlcNAc(b1-3)GalNAc
# In short: as §1
# [5] = molecular target: GlcNAc(b1-3)[GlcNAc(b1-6)]Gal(b1-4)GlcNAc
# In short: as §1
# [6] = molecular target: GlcNAc(b1-4)GlcNAc
# In short: as §1
# [7] = molecular target: Man(a1-2)Man(a1-3)[Man(a1-2)Man(a1-6)]Man
# In short: as §1
# [8] = molecular target: Man(a1-3)[Man(a1-6)]Man(b1-4)GlcNAc(b1-4)[Fuc(a1-6)]GlcNAc
# In short: as §1
# [9] = molecular target: Neu5Ac(a2-3)Gal(b1-3)GalNAc6S
# In short: as §1
# [10] = molecular target: Neu5Ac(a2-3)Gal(b1-3)]Neu5Ac(a2-3)Gal(b1-4)]GlcNAc
# In short: as §1
# [11] = molecular target: Neu5Ac(a2-3)Gal(b1-4)GlcNAc(b1-3)Gal(b1-4)GlcNAc(b1-3)Gal(b1-4)GlcNAc(b1-2)Man(a1-3)[Neu5Ac(a2-3)Gal(b1-4)GlcNAc(b1-3)Gal(b1-4)GlcNAc(b1-3)Gal(b1-4)GlcNAc(b1-2)Man(a1-6)]GalNAc
# In short: as §1
# [12] = molecular target: Neu5Ac(a2-3)Gal(b1-4)GlcNAc(b1-6)[Gal(b1-3)]GalNAc
# In short: as §1
# [13] = molecular target: Neu5Ac(a2-3)Gal(b1-4)[Fuc(a1-3)]GlcNAc6S
# In short: as §1
# [14] = molecular target: Neu5Ac(a2-3)[GalNAc(b1-4)]Gal(b1-4)Glc
# In short: as §1
# [15] = molecular target: Neu5Ac(a2-6)Gal(b1-4)GlcNAc(b1-2)Man(a1-3)[GlcNAc(b1-4)][Neu5Ac(a2-6)Gal(b1-4)GlcNAc(b1-2)Man(a1-6)]Man(b1-4)GlcNAc(b1-4)GlcNAc
# In short: as §1
# [16] = molecular target: Neu5Ac(a2-6)Gal(b1-4)GlcNAc(b1-2)Man(a1-6)Man(b1-4)GlcNAc(b1-4)GlcNAc
# In short: as §1
# [17] = molecular target: Neu5Ac(a2-6)Gal(b1-4)GlcNAc(b1-3)Gal(b1-4)GlcNAc(b1-3)Gal(b1-4)GlcNAc(b1-2)Man(a1-3)[Neu5Ac(a2-6)Gal(b1-4)GlcNAc(b1-3)Gal(b1-4)GlcNAc(b1-3)Gal(b1-4)GlcNAc(b1-2)Man(a1-6)]GalNAc
# In short: as §1
# [18] = molecular target: Neu5Ac(a2-6)Gal(b1-4)GlcNAc(b1-3)Gal(b1-4)GlcNAc(b1-3)[Neu5Ac(a2-6)Gal(b1-4)GlcNAc(b1-3)Gal(b1-4)GlcNAc(b1-6)]GalNAc
# In short: as §1
# [19] = molecular target: Neu5Ac(a2-6)Gal(b1-4)GlcNAc(b1-3)Gal(b1-4)[Fuc(a1-3)]GlcNAc(b1-3)Gal(b1-4)[Fuc(a1-3)]GlcNAc
# In short: as §1
# [20] = molecular target: Neu5Ac(a2-6)GalNAc
# In short: as §1
# [21] = molecular target: Neu5Ac(a2-8)Neu5Ac(a2-3)Gal(b1-4)GlcNAc
# In short: as §1
# [22] = molecular target: Neu5Gc(a2-3)Gal(b1-4)GlcNAc
# In short: as §1
# [23] = molecular target: Neu5Gc(a2-6)GalNAc
# In short: as §1
binder,measurement,setting,value
B1,glycan array binding signal (z-score),[1],6.83
same,glycan array binding signal (z-score),[2],2.6
same,glycan array binding signal (z-score),[3],0.255
same,glycan array binding signal (z-score),[4],-0.344
same,glycan array binding signal (z-score),[5],-0.441
same,glycan array binding signal (z-score),[6],4.84
same,glycan array binding signal (z-score),[7],2.93
same,glycan array binding signal (z-score),[8],-0.195
same,glycan array binding signal (z-score),[9],-0.078
same,glycan array binding signal (z-score),[10],-0.531
same,glycan array binding signal (z-score),[11],2.98
same,glycan array binding signal (z-score),[12],3.31
same,glycan array binding signal (z-score),[13],-0.574
same,glycan array binding signal (z-score),[14],-0.63
same,glycan array binding signal (z-score),[15],-0.202
same,glycan array binding signal (z-score),[16],-0.385
same,glycan array binding signal (z-score),[17],1.24
same,glycan array binding signal (z-score),[18],-0.027
same,glycan array binding signal (z-score),[19],-0.212
same,glycan array binding signal (z-score),[20],-0.388
same,glycan array binding signal (z-score),[21],-0.655
same,glycan array binding signal (z-score),[22],-0.632
same,glycan array binding signal (z-score),[23],3.75
